According to the supplement of paper PMC12067093, “Discovery and optimisation of a covalent ligand for TRIM25 and its application to targeted protein ubiquitination” (Chemical Science, 2025):
About 21,000 targets were measured; listed, in parts, are those with the largest changes and a random draw of the rest.

Compound: CC1Cc2ccccc2N1C(=O)C1CCCN(C1)C(=O)CCl (mixture of isomers) [TRIM25 ligand 11 (diastereomer mixture)]
Assay: probe-labelled cysteine peptide fold change vs DMSO (competition) (log2 fold change); higher = less target engagement (more negative = stronger competition)
Conditions: THP-1, incubation time: 4 h
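Note: competitive chemoproteomic profiling in live THP-1 cells with an iodoacetamide desthiobiotin (IA-DTB) probe, comparing probe-labelled peptide intensities in compound-treated cells against DMSO-treated controls.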

Target	probe-labelled cysteine peptide fold change (10 µM)	probe-labelled cysteine peptide fold change (50 µM)
NCAPG_Q9BPX3_177_DDECPVVNAYATLIENDSNPEVR (UniProt Q9BPX3)	-0.316	-0.473
LSS_P48449_484_LCDAVAVLLNMR (UniProt P48449)	-0.0996	-0.128
MTF2_Q9Y483_133_CGQGYHQLCHTPHIDSSVIDSDEK (UniProt Q9Y483)	0.12	0.228
MCL1_Q07820_286_TINQESCIEPLAESITDVLVR (UniProt Q07820)	-0.36	-0.583
NAE1_Q13564_384_LLCSNSAFLR (UniProt Q13564)	-0.025	-0.00331
MATR3_P43243_296_GYPHLCSICDLPVHSNK (UniProt P43243)	-0.0503	0.00253
MACF1_Q9UPN3_5309_DCDVQGLEHDMEEINAR (UniProt Q9UPN3)	0.136	-0.0387
MTMR3_Q13615_81_ESLVNVPLQLIESVECR (UniProt Q13615)	0.553	-0.00809
NADK2_Q4G0N4_311_SSGLNLCTGTGSK (UniProt Q4G0N4)	-0.0288	-0.0319
MSTO1_Q9BUK6_232_LHFYVEECDYLQGFQILCDLHDGFSGVGAK (UniProt Q9BUK6)	0.183	-0.0331
MYO9B_Q13459_1169_HIQSCK (UniProt Q13459)	-0.0237	-0.105
MYCBP2_O75592_3786_NITINCVK (UniProt O75592)	-0.237	0.117
MED7_O43513_223_DAALCVLIDEMNERP (UniProt O43513)	0.0565	-0.131
MATR3_P43243_821_NTHCSSLPHYQK (UniProt P43243)	0.121	-0.196
MKI67_P46013_773_EQPQLTSTCHIAISNSENLLGK (UniProt P46013)	0.234	-0.0412
NCAPG2_Q86XI2_776_NRECLLSAPR (UniProt Q86XI2)	-0.0525	-0.00285
NCAPD3_P42695_361_ILLQHICAK (UniProt P42695)	-0.145	0.173
MRC2_Q9UBG0_201_YDNQWFHGCTSTGR (UniProt Q9UBG0)	-0.768	-1.05
MED1_Q15648_302_WTPSFSSITSANSVDLPACFFLK (UniProt Q15648)	-0.00458	0.123
MICALL1_Q8N3F8_194_CSSTLLPGAYENGPEEGTFVCAEHCAR (UniProt Q8N3F8)	0.154	-0.0569
MDN1_Q9NU22_3690_LLGSQLLACTLSHNTLFGEAPSDLMVKPDGPYDFYQHPNVPEAR (UniProt Q9NU22)	0.00494	0.105
MAN2C1_Q9NTJ4_871_WMDLSEHGFGLALLNDCK (UniProt Q9NTJ4)	0.38	0.327
NAA25_Q14CX7_339_SQGCNDEYK (UniProt Q14CX7)	0.0881	-0.0602

Target	probe-labelled cysteine peptide fold change (10 µM)	probe-labelled cysteine peptide fold change (50 µM)
MAU2_Q9Y6X3_145_AIQISQQTPYWHCR (UniProt Q9Y6X3)	-0.167	0.0177
MBIP_Q9NS73_243_DCGNQAVEER (UniProt Q9NS73)	-0.0155	-0.0072
MECP2_P51608_429_GGSLESDGCPKEPAK (UniProt P51608)	-0.274	-0.613
METAP1_P53582_255_KLVQTTYECLMQAIDAVKPGVR (UniProt P53582)	-0.564	-0.516
MAP4K1_Q92918_334+335_SSSLGIPDADCCR (UniProt Q92918)	-0.0222	-0.126
MYH9_P35579_896_LQLQEQLQAETELCAEAEELRAR (UniProt P35579)	-0.566	-0.0747
MIS12_Q9H081_133_YKTELCTK (UniProt Q9H081)	-0.0461	0.0357
LUC7L3_O95232_58_SDLGPCEK (UniProt O95232)	-0.0397	-0.155
MELTF_P08582_603_SEDYELLCPNGAR (UniProt P08582)	0.0149	0.0229
MRPL45_Q9BRJ2_151_DIFIEAHLCLNNSDHDR (UniProt Q9BRJ2)	-0.648	-0.159
MTPAP_Q9NVV4_324_FSHQASGFQCDLTTNNR (UniProt Q9NVV4)	0.592	0.896
MOB4_Q9Y3A3_134_HTLDGAACLLNSNK (UniProt Q9Y3A3)	-0.19	-0.629
MAT1A_Q00266_34_ICDQISDAVLDAHLK (UniProt Q00266)	0.555	0.255
MYO18A_Q92614_1046_LHFVHCFLPVAEGWAGEPR (UniProt Q92614)	0.231	0.422
NACC1_Q96RE7_178_VKTEQQESDSVQCMPVAK (UniProt Q96RE7)	-0.28	-0.426
MGMT_P16455_145_GNPVPILIPCHR (UniProt P16455)	-0.499	-1.05
MORC3_Q14149_744_ETCHQSTETDAVFLLESINGK (UniProt Q14149)	0.143	-0.605
MED13L_Q71F56_1457_LGQHKPICK (UniProt Q71F56)	-0.182	-0.263
MRPS34_P82930_93_SWLWQHDEPCYWR (UniProt P82930)	0.0173	0.142
MATR3_P43243_230_CRDDSFFGETSHNYHK (UniProt P43243)	0.0188	-0.0509
MYO1G_B0I1T2_618_LDENHCR (UniProt B0I1T2)	0.054	0.247
MRTO4_Q9UKD2_176_RGVVTLLSDYEVCK (UniProt Q9UKD2)	0.091	-0.0317
NAA10_P41227_17+21_NARPEDLMNMQHCNLLCLPENYQMK (UniProt P41227)	-0.0777	-0.156

Target	probe-labelled cysteine peptide fold change (10 µM)	probe-labelled cysteine peptide fold change (50 µM)
MDN1_Q9NU22_1394_ALEFGEPVLLVGDTGCGK (UniProt Q9NU22)	-0.0161	0.145
MACF1_Q9UPN3_3619_QQNTCHQQLEDLCSWVGQAER (UniProt Q9UPN3)	-0.474	0.118
MRM3_Q9HC36_309_ASDHGWVCDQR (UniProt Q9HC36)	0.135	-0.1
MYH9_P35579_671_CIIPNHEKK (UniProt P35579)	-0.608	-0.373
MAVS_Q7Z434_33_NFSNFCNVDVVEILPYLPCLTAR (UniProt Q7Z434)	0.142	0.343
MCM6_Q14566_351_NLYHNLCTSLFPTIHGNDEVK (UniProt Q14566)	0.107	0.0102
MGST3_O14880_56_YKVEYPIMYSTDPENGHIFNCIQR (UniProt O14880)	0.0746	-0.113
MAP4_P27816_635_CSLPAEEDSVLEK (UniProt P27816)	-0.069	-0.135
MDH2_P40926_93_GCDVVVIPAGVPR (UniProt P40926)	-0.0615	0.0728
NAPA_P54920_212+215_AALCHFCIDMLNAK (UniProt P54920)	-0.0124	0.149
NBAS_A2RRP1_1634_QLHCYNER (UniProt A2RRP1)	0.000992	-0.0554
NCAPH_Q15003_114_FTNTQITEHYSTCIK (UniProt Q15003)	0.199	-0.135
NAXD_Q8IW45_261_GERDILSNGQQVLVCSQEGSSR (UniProt Q8IW45)	0.0581	0.131
MAP10_Q9P2G4_605_TVDCSK (UniProt Q9P2G4)	-0.174	-0.0642
LYAR_Q9NX58_30_NCECLSCIDCGK (UniProt Q9NX58)	-0.0598	-0.0603
MFSD2A_Q8NA29_44_KQQLSVCNK (UniProt Q8NA29)	-0.207	-0.294
MVP_Q14764_515_ALCLLLGPDFFTDVITIETADHAR (UniProt Q14764)	0.505	0.893
LTA4H_P09960_26_CSVDFTR (UniProt P09960)	-0.0535	-0.00265
MT1E_P04732_50_CAQGCVCK<|>MT1F_P04733_50_CAQGCVCK<|>MT1B_P07438_50_CAQGCVCK<|>MT1L_Q93083_50_CAQGCVCK (UniProt Q93083+P07438+P04733+P04732)	-0.000901	0.116
MTM1_Q13496_242_CSQPLVGMSGKR (UniProt Q13496)	-0.862	-0.255
NANS_Q9NR45_19_WVGGQHPCFIIAEIGQNHQGDLDVAK (UniProt Q9NR45)	0.0689	0.0782
MCM3AP_O60318_439_SESTDSLGGLSPSEVTAIQCK (UniProt O60318)	-0.0427	-0.262
NAPA_P54920_84_HDAATCFVDAGNAFK (UniProt P54920)	0.0886	0.00981
